HT1080 IDH1KD tx: toxicity to HT-1080 IDH1 knockdown cells (counter line) | AID 686971 | Potency, µM (series often up to 46.1 µM), inactives show at the highest dose activity, negative = toxicity, hits mostly cytotoxic | HT-1080 IDH1 knockdown viability, ATP luminescence, 48 h | 2% of 360,000 active;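 further: 0% = DMSO wells and -100% = cell-free medium wells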
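CellTiter-Glo luminescence after 48 h compound exposure at 37 degrees C of IDH1-knockdown HT-1080 cells in 5% FBS RPMI. %Activity scaled between DMSO wells and cell-free media wells, with curves fitted and assigned curve classes.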
KB-3-1 cytotox: kills parental KB-3-1 adenocarcinoma cells; 1.4% of 400,000 active; Potency, µM (series often up to 46.1 µM), usual class: cytotoxic; AID 1347075; KB-3-1 viability, CellTiter-Glo ATP luminescence, 72 h; further: nearly all actives have a fitted effect of over 60% in size
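Using CellTiter-Glo luminescence, growth of non-resistant KB-3-1 adenocarcinoma cells is assessed 72 h after pin-tool compound addition at 37 °C. Normalized responses across the concentration series yield fitted curves.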
DT40 TDP1 no CPT: qHTS for Inhibitors of human tyrosyl-DNA phosphodiesterase 1 (TDP1): qHTS in cells in absence of CPT; AID 686978, 2013; DT40 Tdp1-/- hTDP1 cells, no CPT, ATP luminescence, 48 h; Potency, µM (series often up to 46.2 µM), for the others: at the top dose activity change, negative = growth inhibition, most hits filed as inhibitors; 15% of 420,000 active; further: nearly all actives have a fitted effect of over 55% in size
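A cellular qHTS used chicken DT40 cells lacking endogenous Tdp1 but carrying stably transfected human TDP1. Compounds were applied without camptothecin, and cell growth kinetics were judged by ATP-dependent luminescence after ≥48 hr.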
DT40 TDP1 CPT: DT40-hTDP1 cell growth loss with CPT. chicken DT40 Tdp1-/-;hTDP1 cells + 20 nM CPT, ATP luminescence, 48 h. Potency, µM (top dose mostly 46.2 µM), without a hit: top-dose activity change, negative = growth inhibition, actives largely listed as inhibitors. 12% of 420,000 active; further: nearly all actives have a fitted effect of over 55% in size
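Chicken DT40 Tdp1-/- cells complemented with human TDP1, 400 cells/well, exposed to compounds plus 20 nM camptothecin for at least 48 h at 37 C; viability read as ATP content by CellTiter-Glo luminescence.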
HT1080NT lethal: kills 2HG-producing HT-1080-NT fibrosarcoma cells; HT-1080-NT fibrosarcoma viability, CellTiter-Glo ATP luminescence, 48 h; 1.6% of 360,000 active; AID 686970; Potency, µM (titrated, usually from 46.1 µM), for the others: top-dose activity, negative = less viability, actives largely listed as cytotoxic;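 further: NT is the 2HG producing partner of a matched IDH1 knockdown line; 0% = DMSO-treated cells and -100% = media-only wells without cells; nearly all actives have a fitted effect of over 55% in size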
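HT-1080-NT; 750 cells/well; 5% FBS RPMI; 48 h compound, 37 degrees C; CellTiter-Glo luminescence; curve fitting and curve-class assignment.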
KB-V1 MDR tox: KB-V1 MDR subline cytotoxicity; KB-V1 MDR cells viability, CellTiter-Glo, 72 h; Potency, µM (highest dose often 46.1 µM), most hits filed as cytotoxic; 3.4% of 400,000 active; AID 1347076; further: nearly all actives have a fitted effect of over 60% in size
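Luminescent ATP read-out (CellTiter-Glo, 10 min) measures survival of drug-selected KB-V1 MDR cells after 72 h, 37 degrees C compound exposure. Medium: phenol-red-free DMEM, 10% FBS. Values from fitted concentration-response curves.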
Active calls of the source: *; i = inactive; ? = inconclusive; nt = no result given. Only some compounds are listed: those with a hit (about 19% of all), similar ones and a draw of the others. The call rests on the fitted dose curve; in most records, active means well fitted curve in the direction sought with a large enough effect; inconclusive means small, poorly fitted or top-dose-only effect, or another doubt; inactive means no such curve, though single readings can be large; an effect the other way counts as inactive or inconclusive. Unless noted, on the % scale 0 is the no-effect control and ±100 the full control effect; potency means the concentration at half of the fitted maximal effect.

SMILES	HT1080 IDH1KD tx	KB-3-1 cytotox	DT40 TDP1 no CPT	DT40 TDP1 CPT	HT1080NT lethal	KB-V1 MDR tox
CCOc1ccc(S(=O)(=O)NCc2ccncc2)cc1NC(=O)c1ccccc1F	23µM*	?	1.5µM*	-24%	?	?
Cc1ccc(-n2cnc3cc(C(=O)NCCC4=CCCCC4)ccc32)c(C)c1	nt	i	?	?	nt	i
Cc1nc(Nc2ccccc2Cl)sc1C(=O)Nc1ccccc1	-8%	i	21µM*	18µM*	-4%	?
COc1ccc(/C=C2\SC(N3CCCCC3)=NC2=O)cc1OC	-5%	i	21µM*	-17%	-6%	i
CC(C)CNC(=O)C1=CC(c2ccc3c(c2)OCO3)=NS(=O)(=O)N1C	nt	i	-16%	-28%	nt	i
COc1ccc(OC)c(N2C(=O)CC(Cc3cc(C)cc(C)c3)C2=O)c1 (stereo not given)	?	6.5µM*	-9%	?	?	?
Cc1cc(C)c(S(=O)(=O)N2CCC(N3CCN(Cc4ccc(F)cc4)C(=O)C3=O)CC2)c(C)c1	nt	i	-23%	?	nt	i
CC1=C(C)CS(=O)N(S(=O)(=O)c2ccc(Cl)cc2)C1 (stereo not given)	?	?	2.3µM*	3.7µM*	?	?
N#C/C(=C(/O)c1ccco1)c1nc2ccccc2s1	?	?	15µM*	?	?	?
C=C(C(=O)Nc1ccccc1)c1ccc(C)cc1	7%	i	-25%	?	16%	i
Cc1cc(C)c(C(N)=O)c(SCC(=O)c2cc(C)n(-c3cc(C)on3)c2C)n1	-5%	i	0.52µM*	1.2µM*	-2%	?
COc1ccc(N(CC(=O)NCCc2cccc(C)c2)S(=O)(=O)c2c(C)nn(C)c2C)cc1	nt	i	?	?	nt	i
COc1ccc(CCc2nc3ccccc3n2C(CCc2ccccc2)c2nc3ccccc3[nH]2)cc1 (stereo not given)	-8%	i	?	?	-13%	?
COc1ccc(NC(=O)Cn2cc(C(=O)c3ccccc3OC)c(=O)c3ccc(C)nc32)cc1OC	nt	i	?	-19%	nt	i
CC1CCC/C(=C\Nc2ccc(O)cc2)C1=O (stereo not given)	-15%	i	?	21µM*	-5%	i
CCCc1cc2c(=O)c(-c3ccc4c(c3)OCCO4)coc2cc1OC(=O)c1ccco1	?	i	?	?	?	i
Cc1c(C(=O)N2CCCCC2)oc2ccc(S(=O)(=O)N3CC(C)CC(C)C3)cc12 (stereo not given)	?	i	13µM*	18µM*	?	?
CCCCNC(=O)c1nc(C2CCN(S(=O)(=O)c3ccc(Cl)cc3)CC2)oc1-c1ccccc1	12%	i	7.3µM*	7.3µM*	14%	?
Cc1cccc(-c2nc(CN3CCCC(C(=O)NC4CCCCC4)C3)c(C)o2)c1 (stereo not given)	?	?	21µM*	21µM*	?	21µM*
O=C(Nc1ccc(Cl)cc1)Nc1nc(-c2ccccc2O)cs1	-20%	?	4.6µM*	5.2µM*	-14%	?
O=C(/C=C/c1ccc2c(c1)OCO2)NCCSCc1c(Cl)cccc1Cl	?	i	1%	-22%	-11%	?
COc1cc(OC)cc(C2=Cc3ccccc3C(CC(C)=O)N2c2ccc(-c3cccs3)cc2)c1 (stereo not given)	3%	?	21µM*	?	0%	i
Cn1c(/C(C#N)=C(\O)c2cccc(F)c2)nc2ccccc21	?	i	?	-1%	?	i
COc1ccc(/C=C/c2nc3ccccc3c(=O)n2-c2cccc(C(F)(F)F)c2)cc1	nt	?	12µM*	5.8µM*	nt	?
Cc1ccc(-n2ncc(C(=O)N3CCN(C4CCCCC4)CC3)c2C2CCN(C(=O)OC(C)(C)C)CC2)cc1C	nt	i	7.3µM*	8.2µM*	nt	i
SMILES	HT1080 IDH1KD tx	KB-3-1 cytotox	DT40 TDP1 no CPT	DT40 TDP1 CPT	HT1080NT lethal	KB-V1 MDR tox
CN(C)/C=N/c1nc(-c2ccc3ccccc3c2)cs1	-12%	i	-1%	-25%	-9%	i
COc1ccc(S(=O)(=O)NNS(=O)(=O)c2ccc(OC)c(OC)c2)cc1OC	17%	i	-17%	-12%	?	i
COc1cccc(C(=O)/C(C#N)=N/Nc2cccc(-c3ccnc(C)n3)c2)c1	-28%	?	21µM*	?	26µM*	?
CC1CC(C)CN(CCCNC(=O)CCNC(=O)Cn2ccc3ccccc3c2=O)C1 (stereo not given)	4%	i	-9%	9%	-2%	i
CC(C)(C)c1ccc(OCCn2cc(C(=O)c3ccco3)c3ccccc32)cc1	nt	i	23µM*	?	nt	i
O=C(COC(=O)C1COc2ccccc2O1)Nc1cccc(S(=O)(=O)N2CCCCC2)c1 (stereo not given)	-2%	i	-9%	0%	6%	i
Cc1ccc(OCC(=O)Nc2nc(-c3ccccn3)cs2)c(C)c1	-24%	i	?	?	-14%	?
CC(C)c1ccc(NS(=O)(=O)c2ccc3[nH]cc(C(=O)NCC4CCCO4)c(=O)c3c2)cc1 (stereo not given)	nt	i	-16%	-1%	nt	?
O=C(NCc1ccccc1)C(=O)Nc1nc(C23CC4CC(CC(C4)C2)C3)cs1	-2%	?	?	23µM*	-5%	7.3µM*
C[C@@H]1CCCCO[C@H](CN(C)C(=O)Cc2ccccc2)[C@@H](C)CN([C@H](C)CO)C(=O)c2cc(NC(=O)Nc3ccccc3)ccc2O1	-24%	i	29µM*	-3%	-13%	i
O=C(NCc1ccncc1)C(=O)Nc1nc(C23CC4CC(CC(C4)C2)C3)cs1	-8%	i	21µM*	21µM*	0%	i
O=C(COC(=O)CNS(=O)(=O)c1c(F)cccc1F)NC(=O)NC1CCCCC1	0%	?	18%	-1%	18%	i
CCOC(=O)C1CCCN(c2c(C(=O)c3ccc(OCC)cc3)cnc3ccccc23)C1 (stereo not given)	nt	i	?	18µM*	nt	i
COc1ccc(C(=O)c2sc(Nc3cccc(OC)c3)c(C(=O)Nc3cccc(C)c3C)c2N)cc1	?	?	10µM*	18µM*	?	?
O=C(c1ccco1)N1CCC[C@@]2(CCN(Cc3ccccc3)C2)C1	nt	nt	-11%	-2%	nt	nt
CC(C)Cn1cc(NC(=O)NCc2ccccc2Cl)c2ccccc2c1=O	nt	i	18µM*	?	nt	i
CC(/C=N/NC(=O)c1cc(C(C)(C)C)[nH]n1)=C\c1ccccc1	?	?	23µM*	?	?	?
COc1ccc2c(=O)c(-c3ccc(C)cc3)c(-c3ccccc3)oc2c1	9%	i	7.3µM*	12µM*	19%	i
COc1cccc(C(O)c2nc(-c3cccc(C#N)c3)cs2)c1 (stereo not given)	0%	?	?	?	1%	?
CCOC(=O)Cn1c(=NC(=O)C(C)C)sc2c(C)cc(C)cc21	-5%	i	15µM*	?	-18%	i
